Results taken from PubChem BioAssay AID1159580 (chemical genetic matrix, 2015).
Out of some 5,500 compounds screened, about 2,000 (36%) were called active. About 18% were inconclusive and are not listed. Cut-off read from the data, not from the text of the source: active = normalized growth mostly below about 0.91 (no sharp cut-off); inconclusive = no clear call, values can overlap the other calls; inactive = mostly above about 0.92. This is one part of the list.

Assay: chemical genetic growth profiling, strain panel (AID 1159580);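 note: tested at 20 µM; growth read once vehicle control cultures reached saturation at 30 °C; 1 = growth at the plate median or of vehicle wells; lower values mean less growth of the strain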
Conditions: growth OD
[1] = S. cerevisiae deletion strains, locus YDR150W, strain NUM1, active compounds read low
[2] = S. cerevisiae deletion strains, locus YGR078C, strain PAC10, active compounds read low
[3] = S. cerevisiae deletion strains, locus YJR075W, strain HOC1, active compounds read low
[4] = S. cerevisiae deletion strains, locus YMR263W, strain SAP30, active compounds read low
[5] = S. cerevisiae deletion strains, locus YPL055C, strain LGE1, active compounds read low

Measured: normalized growth

Nc1ncnc2c1nc(Br)n2C1OC2COP(=O)(O)O[C@@H]2C1O (stereo not given in full)
inactive: S. cerevisiae deletion strains, locus YAL040C, strain CLN3, active compounds read low 0.986 | [1] 0.999 | S. cerevisiae deletion strains, locus YER002W, strain NOP16, active compounds read low 0.996 | [2] 1.01 | [3] 1 | [4] 0.999 | S. cerevisiae deletion strains, locus YNL175C, strain NOP13, active compounds read low 0.986 | S. cerevisiae deletion strains, locus YNL197C, strain WHI3, active compounds read low 1.02 | S. cerevisiae deletion strains, locus YNL224C, strain SQS1, active compounds read low 0.999 | S. cerevisiae deletion strains, locus YOR083W, strain WHI5 (second series), active compounds read low 1.02 | [5] 1.01

O/N=C\c1sccc1Oc1ccccc1
active: S. cerevisiae deletion strains, locus YEL061C, strain CIN8, active compounds read low 0.869 | S. cerevisiae deletion strains, locus YNL153C, strain GIM3, active compounds read low 0.905
inactive: S. cerevisiae deletion strains, locus YAL013W, strain DEP1, active compounds read low 0.964 | S. cerevisiae deletion strains, locus YBR229C, strain ROT2, active compounds read low 0.958 | S. cerevisiae deletion strains, locus YCL061C, strain MRC1, active compounds read low 0.942 | S. cerevisiae deletion strains, locus YDL101C, strain DUN1, active compounds read low 0.926 | [1] 0.953 | [2] 0.952 | S. cerevisiae deletion strains, locus YHR030C, strain SLT2, active compounds read low 0.729 | S. cerevisiae deletion strains, locus YHR087W, strain rtc3, active compounds read low 1.01 | S. cerevisiae deletion strains, locus YJL187C, strain SWE1, active compounds read low 1.01 | S. cerevisiae deletion strains, locus YJR043C, strain POL32, active compounds read low 1 | [3] 0.978 | S. cerevisiae deletion strains, locus YLR039C, strain RIC1, active compounds read low 0.954 | S. cerevisiae deletion strains, locus YLR058C, strain SHM2 (second series), active compounds read low 0.997 | S. cerevisiae deletion strains, locus YLR085C, strain ARP6, active compounds read low 0.911 | S. cerevisiae deletion strains, locus YLR262C, strain YPT6, active compounds read low 0.931 | S. cerevisiae deletion strains, locus YML094W, strain GIM5, active compounds read low 0.927 | S. cerevisiae deletion strains, locus YMR219W, strain ESC1, active compounds read low 0.977 | [4] 0.968 | S. cerevisiae deletion strains, locus YNL128W, strain TEP1, active compounds read low 0.98 | S. cerevisiae deletion strains, locus YNL298W, strain CLA4 (second series), active compounds read low 0.962 | S. cerevisiae deletion strains, locus YNL322C, strain KRE1, active compounds read low 0.988 | S. cerevisiae deletion strains, locus YNR030W, strain Alg12, active compounds read low 0.932 | S. cerevisiae deletion strains, locus YOL006C, strain TOP1, active compounds read low 0.795 | [5] 0.98 | S. cerevisiae deletion strains, locus YPL241C, strain CIN2, active compounds read low 0.917 | S. cerevisiae deletion strains, locus YPR135W, strain CTF4, active compounds read low 0.648 | S. cerevisiae strains, strain wild type, active compounds read low 0.953
